# Tests used:
# Assay in all cases: DAPPL (digital affinity profiling via proximity ligation, sequencing); 10 mM Tris-HCl pH 7.5, 50 mM NaCl, 1 mM DTT, 4% glycerol, room temperature, 30 min; GST-TFs on glutathione beads, 16-mer random dsDNA library, 0.1% formaldehyde crosslink after washing; high values mean tight binding
# Settings in all cases: protein: recombinant; tags: N-terminal GST; dsDNA, one strand shown
# [1] = target: T1, ERF (Homo sapiens, UniProt P50548 1-548)
# T1 sequence: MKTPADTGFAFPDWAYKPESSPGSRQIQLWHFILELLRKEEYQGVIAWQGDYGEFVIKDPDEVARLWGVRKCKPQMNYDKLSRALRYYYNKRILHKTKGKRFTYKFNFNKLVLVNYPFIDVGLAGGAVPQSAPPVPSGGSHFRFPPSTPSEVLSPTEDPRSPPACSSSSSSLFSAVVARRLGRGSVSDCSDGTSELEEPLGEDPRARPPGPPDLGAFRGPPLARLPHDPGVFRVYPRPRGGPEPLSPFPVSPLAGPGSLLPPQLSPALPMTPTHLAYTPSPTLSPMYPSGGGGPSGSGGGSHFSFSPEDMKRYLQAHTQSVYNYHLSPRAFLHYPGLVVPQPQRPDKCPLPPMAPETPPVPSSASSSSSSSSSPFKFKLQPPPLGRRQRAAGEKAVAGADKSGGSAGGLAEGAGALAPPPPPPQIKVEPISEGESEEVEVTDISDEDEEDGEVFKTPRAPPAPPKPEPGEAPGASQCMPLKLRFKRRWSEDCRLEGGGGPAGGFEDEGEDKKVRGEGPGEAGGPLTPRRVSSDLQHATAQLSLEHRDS
# Outline: (§1)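 Human transcription factors were made in yeast as GST fusions, captured on glutathione beads and barcoded with DNA. With a tag-only sample included, the pool was incubated with 200 nmole of a random double-stranded 16-mer DNA library in Tris/NaCl/DTT/glycerol buffer at room temperature for 30 min, then crosslinked with 0.1% formaldehyde after washing, ligated by proximity, amplified and sequenced. For binding signal, each hexamer's read frequency for a factor is divided by its frequency for the tag-only sample.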
# [2] = target: T2, ETV3L (Homo sapiens, UniProt Q6ZN32 1-361)
# T2 sequence: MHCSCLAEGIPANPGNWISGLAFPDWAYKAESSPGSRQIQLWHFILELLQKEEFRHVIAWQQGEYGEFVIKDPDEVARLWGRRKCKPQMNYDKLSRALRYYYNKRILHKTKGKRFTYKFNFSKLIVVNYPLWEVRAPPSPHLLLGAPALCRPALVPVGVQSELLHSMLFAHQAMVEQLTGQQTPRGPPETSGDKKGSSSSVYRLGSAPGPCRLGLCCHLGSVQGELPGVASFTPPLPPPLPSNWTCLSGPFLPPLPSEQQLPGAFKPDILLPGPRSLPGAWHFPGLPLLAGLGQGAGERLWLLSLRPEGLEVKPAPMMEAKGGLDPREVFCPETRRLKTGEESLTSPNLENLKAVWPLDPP
# Outline: as §1
# [3] = target: T3, ETS2 (Homo sapiens, UniProt P15036 1-469)
# T3 sequence: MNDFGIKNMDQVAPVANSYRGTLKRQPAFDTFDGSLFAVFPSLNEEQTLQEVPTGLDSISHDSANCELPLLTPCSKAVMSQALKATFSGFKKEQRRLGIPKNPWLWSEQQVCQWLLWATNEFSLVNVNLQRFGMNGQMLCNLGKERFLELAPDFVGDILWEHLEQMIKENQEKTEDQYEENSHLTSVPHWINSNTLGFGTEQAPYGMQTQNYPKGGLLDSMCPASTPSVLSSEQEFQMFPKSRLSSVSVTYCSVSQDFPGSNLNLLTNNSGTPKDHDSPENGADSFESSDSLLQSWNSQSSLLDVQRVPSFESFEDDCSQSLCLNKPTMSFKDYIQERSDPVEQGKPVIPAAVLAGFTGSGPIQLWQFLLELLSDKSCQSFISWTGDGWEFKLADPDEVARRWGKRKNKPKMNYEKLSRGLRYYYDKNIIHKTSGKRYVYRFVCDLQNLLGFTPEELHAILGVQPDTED
# Outline: as §1
# [4] = target: T4, SPDEF (Homo sapiens, UniProt O95238 1-335)
# T4 sequence: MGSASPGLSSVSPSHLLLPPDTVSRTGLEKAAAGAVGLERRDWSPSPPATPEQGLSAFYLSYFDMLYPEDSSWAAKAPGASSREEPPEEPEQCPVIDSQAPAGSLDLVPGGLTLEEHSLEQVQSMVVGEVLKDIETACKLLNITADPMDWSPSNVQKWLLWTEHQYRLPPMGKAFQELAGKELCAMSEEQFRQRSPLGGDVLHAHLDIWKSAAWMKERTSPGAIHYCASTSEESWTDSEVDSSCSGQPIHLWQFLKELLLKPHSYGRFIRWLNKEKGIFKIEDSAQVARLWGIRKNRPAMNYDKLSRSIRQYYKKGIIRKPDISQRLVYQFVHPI
# Outline: as §1
# [5] = target: T5, ETV7 (Homo sapiens, UniProt Q9Y603 1-341)
# T5 sequence: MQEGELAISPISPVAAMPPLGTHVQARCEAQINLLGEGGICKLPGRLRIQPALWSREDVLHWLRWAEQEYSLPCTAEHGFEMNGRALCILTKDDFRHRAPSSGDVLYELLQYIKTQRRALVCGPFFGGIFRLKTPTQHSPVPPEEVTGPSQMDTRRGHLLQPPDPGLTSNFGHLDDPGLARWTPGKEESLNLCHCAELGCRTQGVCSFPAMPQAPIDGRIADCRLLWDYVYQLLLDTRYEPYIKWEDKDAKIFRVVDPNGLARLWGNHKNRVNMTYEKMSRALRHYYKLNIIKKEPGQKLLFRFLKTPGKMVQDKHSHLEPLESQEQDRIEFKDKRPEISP
# Outline: as §1
# [6] = target: T6, ELF5 (Homo sapiens, UniProt Q9UKW6-2 1-255)
# T6 sequence: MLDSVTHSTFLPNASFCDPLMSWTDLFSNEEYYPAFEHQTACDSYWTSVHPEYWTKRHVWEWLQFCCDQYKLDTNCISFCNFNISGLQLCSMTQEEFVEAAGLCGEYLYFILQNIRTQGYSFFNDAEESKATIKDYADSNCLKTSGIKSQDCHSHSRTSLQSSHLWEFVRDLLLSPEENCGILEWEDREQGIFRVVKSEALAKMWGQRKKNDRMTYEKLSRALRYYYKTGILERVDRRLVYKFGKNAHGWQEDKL
# Outline: as §1
# [7] = target: T7, ETV3 (Homo sapiens, UniProt P41162-2 1-143)
# T7 sequence: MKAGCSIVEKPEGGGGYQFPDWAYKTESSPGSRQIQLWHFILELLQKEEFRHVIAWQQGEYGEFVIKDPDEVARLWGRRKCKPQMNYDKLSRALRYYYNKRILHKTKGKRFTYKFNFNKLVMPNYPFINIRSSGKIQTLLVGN
# Outline: as §1
# [8] = target: ETV6 (Homo sapiens, UniProt P41212 1-452)
# Sequence of ETV6 (P41212 whole entry): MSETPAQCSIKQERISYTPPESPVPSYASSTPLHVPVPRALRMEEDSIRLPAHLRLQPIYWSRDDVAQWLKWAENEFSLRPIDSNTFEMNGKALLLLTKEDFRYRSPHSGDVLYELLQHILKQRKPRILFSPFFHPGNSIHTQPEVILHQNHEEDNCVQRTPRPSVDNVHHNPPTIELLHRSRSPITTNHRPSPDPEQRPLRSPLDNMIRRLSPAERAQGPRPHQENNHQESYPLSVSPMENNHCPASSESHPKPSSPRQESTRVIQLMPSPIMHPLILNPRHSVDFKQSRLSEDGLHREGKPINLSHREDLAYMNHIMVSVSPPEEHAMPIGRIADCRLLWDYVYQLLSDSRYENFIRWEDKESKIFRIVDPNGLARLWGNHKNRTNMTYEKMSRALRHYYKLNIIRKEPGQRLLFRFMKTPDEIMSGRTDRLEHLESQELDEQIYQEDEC
# Outline: as §1
Sequence,binding signal [1],binding signal [2],binding signal [3],binding signal [4],binding signal [5],binding signal [6],binding signal [7],binding signal [8]
ATGAAC,"1.26 fold enrichment (6-mer frequency, TF over GST control)","1.28 fold enrichment (6-mer frequency, TF over GST control)","1.29 fold enrichment (6-mer frequency, TF over GST control)","1.18 fold enrichment (6-mer frequency, TF over GST control)","1.2 fold enrichment (6-mer frequency, TF over GST control)","1.29 fold enrichment (6-mer frequency, TF over GST control)","1.28 fold enrichment (6-mer frequency, TF over GST control)","1.24 fold enrichment (6-mer frequency, TF over GST control)"
CTACGG,"1.37 fold enrichment (6-mer frequency, TF over GST control)","1.42 fold enrichment (6-mer frequency, TF over GST control)","1.16 fold enrichment (6-mer frequency, TF over GST control)","1.17 fold enrichment (6-mer frequency, TF over GST control)","1.28 fold enrichment (6-mer frequency, TF over GST control)","1.24 fold enrichment (6-mer frequency, TF over GST control)","1.29 fold enrichment (6-mer frequency, TF over GST control)","1.19 fold enrichment (6-mer frequency, TF over GST control)"
TCGCTA,"1.16 fold enrichment (6-mer frequency, TF over GST control)","1.09 fold enrichment (6-mer frequency, TF over GST control)","1.06 fold enrichment (6-mer frequency, TF over GST control)","1.03 fold enrichment (6-mer frequency, TF over GST control)","1.12 fold enrichment (6-mer frequency, TF over GST control)","1.06 fold enrichment (6-mer frequency, TF over GST control)","1.01 fold enrichment (6-mer frequency, TF over GST control)","1.04 fold enrichment (6-mer frequency, TF over GST control)"
AAAATA,"1.27 fold enrichment (6-mer frequency, TF over GST control)","1.14 fold enrichment (6-mer frequency, TF over GST control)","1.24 fold enrichment (6-mer frequency, TF over GST control)","1.06 fold enrichment (6-mer frequency, TF over GST control)","1.22 fold enrichment (6-mer frequency, TF over GST control)","1.2 fold enrichment (6-mer frequency, TF over GST control)","1.13 fold enrichment (6-mer frequency, TF over GST control)","1.25 fold enrichment (6-mer frequency, TF over GST control)"
TAGCTA,"1.23 fold enrichment (6-mer frequency, TF over GST control)","1.24 fold enrichment (6-mer frequency, TF over GST control)","1.28 fold enrichment (6-mer frequency, TF over GST control)","1.08 fold enrichment (6-mer frequency, TF over GST control)","1.31 fold enrichment (6-mer frequency, TF over GST control)","1.16 fold enrichment (6-mer frequency, TF over GST control)","1.18 fold enrichment (6-mer frequency, TF over GST control)","1.28 fold enrichment (6-mer frequency, TF over GST control)"
CTAGAT,"1.24 fold enrichment (6-mer frequency, TF over GST control)","1.34 fold enrichment (6-mer frequency, TF over GST control)","1.2 fold enrichment (6-mer frequency, TF over GST control)","1.26 fold enrichment (6-mer frequency, TF over GST control)","1.2 fold enrichment (6-mer frequency, TF over GST control)","1.11 fold enrichment (6-mer frequency, TF over GST control)","1.19 fold enrichment (6-mer frequency, TF over GST control)","1.05 fold enrichment (6-mer frequency, TF over GST control)"
GACTCC,"1.32 fold enrichment (6-mer frequency, TF over GST control)","1.27 fold enrichment (6-mer frequency, TF over GST control)","1.29 fold enrichment (6-mer frequency, TF over GST control)","1.41 fold enrichment (6-mer frequency, TF over GST control)","1.23 fold enrichment (6-mer frequency, TF over GST control)","1.16 fold enrichment (6-mer frequency, TF over GST control)","1.35 fold enrichment (6-mer frequency, TF over GST control)","1.18 fold enrichment (6-mer frequency, TF over GST control)"
TCTCTC,"1.31 fold enrichment (6-mer frequency, TF over GST control)","1.38 fold enrichment (6-mer frequency, TF over GST control)","1.2 fold enrichment (6-mer frequency, TF over GST control)","1.28 fold enrichment (6-mer frequency, TF over GST control)","1.11 fold enrichment (6-mer frequency, TF over GST control)","1.24 fold enrichment (6-mer frequency, TF over GST control)","1.37 fold enrichment (6-mer frequency, TF over GST control)","1.27 fold enrichment (6-mer frequency, TF over GST control)"
AACATC,"1.43 fold enrichment (6-mer frequency, TF over GST control)","1.41 fold enrichment (6-mer frequency, TF over GST control)","1.45 fold enrichment (6-mer frequency, TF over GST control)","1.68 fold enrichment (6-mer frequency, TF over GST control)","1.35 fold enrichment (6-mer frequency, TF over GST control)","1.64 fold enrichment (6-mer frequency, TF over GST control)","1.5 fold enrichment (6-mer frequency, TF over GST control)","1.4 fold enrichment (6-mer frequency, TF over GST control)"

# Source: PMC7862700, “An all-to-all approach to the identification of sequence-specific readers for epigenetic DNA modifications on cytosine”
